# Reference: PubChem BioAssay AID588342 (National Center for Advancing Translational Sciences (NCATS), 2011)
# The whole screen tested about 360,000 compounds, of which about 25,000 (6.9%) were called active. About 9% were inconclusive and are not listed. The sample holds actives, similar compounds and a random draw of the others, so the mix is not that of the screen. Values without a mark were called inactive. Calls follow the shape of the dose curve; as a rule, active = well fitted inhibition curve with a large enough effect; inconclusive = small, poorly fitted or top-dose-only effect; inactive = flat fitted curve, though single readings scatter.
# Biological target: Luciferin 4-monooxygenase (Photinus pyralis) (UniProt P08659)
# Sequence (P08659 whole entry, looked up): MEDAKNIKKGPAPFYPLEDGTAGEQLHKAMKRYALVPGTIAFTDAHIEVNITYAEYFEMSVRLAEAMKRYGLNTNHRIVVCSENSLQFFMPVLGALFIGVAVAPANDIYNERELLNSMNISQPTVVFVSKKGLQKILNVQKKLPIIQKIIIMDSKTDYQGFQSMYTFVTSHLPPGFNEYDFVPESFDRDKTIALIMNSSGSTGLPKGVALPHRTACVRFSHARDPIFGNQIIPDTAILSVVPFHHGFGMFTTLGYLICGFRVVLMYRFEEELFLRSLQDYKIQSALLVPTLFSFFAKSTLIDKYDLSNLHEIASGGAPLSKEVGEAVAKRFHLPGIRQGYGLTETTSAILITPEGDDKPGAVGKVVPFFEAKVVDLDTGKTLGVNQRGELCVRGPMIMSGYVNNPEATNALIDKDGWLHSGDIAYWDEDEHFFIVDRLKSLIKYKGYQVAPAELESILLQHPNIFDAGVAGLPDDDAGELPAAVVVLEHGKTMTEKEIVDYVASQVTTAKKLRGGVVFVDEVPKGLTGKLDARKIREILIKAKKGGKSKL
# Assay: qHTS profiling assay for firefly luciferase inhibitor/activator using purifed enzyme and Km concentrations of substrates (counterscreen for miR-21 project); also: nearly all actives have a fitted effect of over 55% in size;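 as to activity change, negative = inhibition: plate controls were vehicle for no effect and reference inhibitor for full effect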
# Conditions: purified FLuc, luminescence inhibition; series mostly up to 57.5 µM; activity change, negative = inhibition: at the top concentration
# Outline: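 Purified P. pyralis luciferase, 10 nM final, with Km-level 10 uM D-luciferin and 10 uM ATP in 50 mM Tris acetate pH 7.5, 10 mM Mg acetate, 0.01% Tween-20, 0.05% BSA; 6-point qHTS titration about 60 µM downward; luminescence read.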
# Potency is read from the fitted curve at half-maximal effect.
SMILES,"activity change, negative = inhibition",Potency
Cn1cc(-c2ccccc2)cc(C#N)c1=O,2.58%,
COc1ccc2[nH]c(=S)cc(C)c2c1,,inactive
O=C(c1cnn(-c2ccc(F)cc2)c1-n1cccc1)N1CCN(c2ccc(F)cc2)CC1,-9.96%,
CCOC(=O)c1ccc(N2C(=O)c3n[nH]c(C)c3C2c2ccc(O)c(OC)c2)cc1 (configuration not stated),6.1%,
CCOc1ccc(S(=O)(=O)Nc2ccc3oc4c(c3c2)CC(C)CC4)cc1 (configuration not stated),-12.4%,
Cc1ccc(C(=O)CCC(=O)N(C)CC(=O)Nc2c(Cl)cccc2Cl)cc1,-16.9%,
Cc1[nH]nc(-c2ccc(OCc3cnn(-c4ccccc4)c3)cc2O)c1Oc1ccc(Cl)cc1,0.697%,
O=C(N/N=C/c1cccc(OC(=O)c2ccc([N+](=O)[O-])cc2)c1)c1cccnc1,1.89%,
Cc1ccc(NC(=O)NC(C)c2c(-n3cccc3)sc(C)c2C)c(C)c1 (configuration not stated),-8.67%,
Cc1ccccc1NC(=O)Cn1c(=O)n(CCCCC(=O)NCc2ccccc2Cl)c(=O)c2ccccc21,-4.82%,
COc1cccc(C(=O)n2ccc(-c3cccs3)n2)c1,,3.38 µM (active)
COc1ccc(C2(C)NC(=O)N(CC(=O)c3ccc4c(c3)OCO4)C2=O)cc1 (configuration not stated),5.52%,
CCOc1cccc2cc(-c3cn4c(n3)sc3cc(C)ccc34)c(=O)oc12,,0.426 µM (active)
CCOc1ccc(N(Cc2ccccc2)C(=O)c2nc(SCC)ncc2Cl)cc1,-9.15%,
COc1ccccc1Cc1nc2ccccc2nc1SCC(=O)N1CCCc2ccccc21,1.12%,
CC1(C)C(c2cccs2)=[N+]([O-])C2(CCCCC2=O)N1O (configuration not stated),-7.11%,
COc1ccc2oc(=O)c(C(=O)NCc3ccccn3)cc2c1,-18.7%,
COc1cc2ccccc2cc1C(=O)Nc1ccccc1C,,8.49 µM (active)
CN(CC(=O)Nc1ccc(F)c(F)c1F)C(=O)Cn1cnc2c1c(=O)n(C)c(=O)n2C,2%,
COc1ccc(C(=O)NC2CCN(C(=S)NCCc3ccccc3)CC2)cc1,0.548%,
Cc1ccc2c(=O)cc(C(=O)Nc3sc4c(c3C(=O)NCc3cccnc3)CCCC4)oc2c1,-3.36%,
Cc1ccc(Cn2c(=O)n(Cc3nc(-c4ccccc4)no3)c(=O)c3cc4c(cc32)OCO4)cc1,-5.64%,
COc1ccc(Cn2c(C(=O)O)c(CNCCc3cccs3)c3ccc(OC)cc32)cc1,-1.08%,
COc1ccc(C(=O)NC(=S)Nc2ccc(Cl)cn2)cc1OC,-5.46%,
CCOc1ccc(N(Cc2ccccc2)C(=O)c2nc(S(C)(=O)=O)ncc2Cl)cc1,-18.4%,
O=C(Cn1cnc2c(oc3ccccc32)c1=O)Nc1ccc(OC(F)(F)F)cc1,1.89%,

SMILES,"activity change, negative = inhibition",Potency
O=C(CCn1ccc2cc(S(=O)(=O)N3CCCC3)ccc21)NCc1cccc(Cl)c1,-7.4%,
C=CCNc1cnn(-c2ccc(C)cc2)c(=O)c1Cl,,15.1 µM (active)
Cc1ccc(OCCCC(=O)Nc2ccc(N3CCOCC3)cc2)cc1,-2.1%,
O=C(Nc1cccc(S(=O)(=O)Nc2ccc(Cl)cc2)c1)c1ccc2c(c1)OCCO2,,16.9 µM (active)
O=C(Nc1ccccc1)c1ccc(NC(=O)c2cccs2)cc1,-0.452%,
Fc1ccc2nc(N3CCCCC3)sc2c1,,4.78 µM (active)
CCCOc1ccc(NC(=O)C2OC3OC(C)(C)OC3C3OC(C)(C)OC23)cc1 (configuration not stated),7.57%,
COc1ccc(C(=O)NC2CC2)cc1OC1CCN(Cc2cnn(C)c2)CC1,4.8%,
CCOc1ccc(NC(=O)CCC(=O)N/N=C/c2ccc([N+](=O)[O-])s2)cc1,5.81%,
COc1ccc([N+](=O)[O-])cc1NC(=O)CCc1ccccc1,-4.23%,
CCc1ccccc1NC(=O)N1CCC2(CC1)Oc1ccccc1C(=O)N2Cc1ccccc1F,-10.7%,
COn1c(-c2ccc(Cl)cc2Cl)nc2ncccc21,-4.94%,
Cn1c(=O)n(Cc2ccco2)c(=N)c2c3c(sc21)CCCC3,-1.02%,
O=C(Nn1cnc2ccccc2c1=O)c1ccc(F)cc1Cl,,13.5 µM (active)
O=C(CSc1nc2ncccc2[nH]1)Nc1ccc2c(c1)OCCO2,,15.1 µM (active)
O=C(Nc1ccc2c(c1)OCO2)c1sc2cc(Cl)ccc2c1Cl,-3.98%,
CC(=O)NS(=O)(=O)c1ccc(NC(=O)/C=C/c2ccccc2Cl)cc1,,12 µM (active)
CC(C)(C)c1cc2cccnc2n1Cc1ccccc1,-1.13%,
Cn1c(Nc2cccc(Cl)c2)nc2ccccc21,,26.9 µM (active)
O=C(NNS(=O)(=O)c1ccccc1C(F)(F)F)c1cc2ncc(C(F)(F)F)cc2s1,0.509%,
CC1CCN(S(=O)(=O)c2ccc3c(ccn3CCC(=O)NCc3ccc(N(C)C)cc3)c2)CC1,-2.72%,
CC1=Nc2cc(C(=O)NCc3ccc(C)cc3)ccc2Sc2ccc(Cl)cc21,-7.52%,
CCN(C(=O)Cn1cnc2sc(C)c(S(=O)(=O)N3CCN(c4ncccn4)CC3)c2c1=O)c1ccccc1F,3.77%,
CCOc1ccc(N(CC)S(=O)(=O)N2CCCC(C(=O)Nc3ccc(C(C)=O)cc3)C2)cc1 (configuration not stated),2.45%,
CCc1ccc(Oc2coc3cc(O)ccc3c2=O)cc1,,23.9 µM (active)
CC(C)C(NS(=O)(=O)c1cccs1)C(=O)Nc1nc(C(C)(C)C)cs1 (configuration not stated),0.0539%,
